Results as given in PubChem BioAssay (EPA / NIEHS).
Active and inactive are the calls of the source. The calls were made as follows: active = hit-call score of the fitted dose curve at least 0.9, where 1 is the maximum; inactive = score below 0.9.

read-out: Matrix Metallopeptidase 1 (MMP1), MMP1 (gene 4312); test: BSK_BE3C_MMP1: BioMAP Diversity Plus: BE3C Assay for Matrix Metallopeptidase 1 (MMP1) Biomarker Activity (AID 2283024); conditions: primary human bronchial epithelial cells; actives raise or lower the signal
Summary of the method: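 Human bronchial epithelial cells (BE3C system) exposed to compound for 24 h; MMP1 then quantified by ELISA. Activity was fitted in both directions relative to DMSO.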

SMILES	AC50	outcome
O=[N+]([O-])C=Cc1ccccc1	11.3 µM (active)	–
O=[N+]([O-])c1ccc(Cl)cc1	–	inactive
Nc1ccc(-c2ccc(N)c(N)c2)cc1N	–	inactive

read-out: not listed separately; test: BSK_3C_Vis: BioMAP Diversity Plus: 3C Assay for Morphology Visualization (AID 2283025); conditions: primary human endothelial cells (HUVEC);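 also: fitted both ways so gain or loss versus DMSO counts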;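 as to AC50: light microscopy image of cell morphology used as background control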
Summary of the method: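 Chemicals were added to primary human umbilical vein endothelium, cells were incubated 24 h, and morphology was then visualized by light microscopy. Gain or loss of signal was fitted bidirectionally relative to DMSO.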

SMILES	AC50	outcome
CCCCCCCCCCCC#N	40.2 µM (active)	–
CC(C)CCCCCCCOC(=O)c1ccccc1C(=O)OCCCCCCCC(C)C	–	inactive
O=[N+]([O-])C=Cc1ccccc1	8.8 µM (active)	–
O=[N+]([O-])c1ccc(Cl)cc1	–	inactive
Nc1ccc(-c2ccc(N)c(N)c2)cc1N	–	inactive

read-out: Pselectin, SELP (gene 6403); test: BSK_4H_Pselectin: BioMAP Diversity Plus: 4H Assay for Pselectin Biomarker Activity (AID 2283026); conditions: primary human endothelial cells (HUVEC); actives raise or lower the signal
Summary of the method: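 ELISA read-out of P-selectin on human umbilical vein endothelium after 24 h of dosing. Values derive from bidirectional fitting relative to DMSO. Parallel SRB protein staining flagged overt cytotoxicity.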

SMILES	AC50	outcome
CCCCCCCCCCCC#N	20.6 µM (active)	–
CC(C)CCCCCCCOC(=O)c1ccccc1C(=O)OCCCCCCCC(C)C	–	inactive
O=[N+]([O-])C=Cc1ccccc1	5.78 µM (active)	–
O=[N+]([O-])c1ccc(Cl)cc1	–	inactive
Nc1ccc(-c2ccc(N)c(N)c2)cc1N	24.9 µM (active)	–

read-out: not listed separately; test: BSK_4H_SRB: Viability Assessment in the BioMAP Diversity Plus: 4H Assay (AID 2283027); conditions: primary human endothelial cells (HUVEC);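 also: cells exposed to compound for 24 h before staining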;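 as to AC50: curves fitted both ways versus DMSO so AC50 may be loss or gain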
Summary of the method: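 Human umbilical vein endothelial cells, 24 h after chemical dosing; total protein measured by 0.1% sulforhodamine B staining after 10% TCA fixation, read at 560 nm. Bidirectional fitting against DMSO.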

SMILES	AC50	outcome
CCCCCCCCCCCC#N	30.3 µM (active)	–
CC(C)CCCCCCCOC(=O)c1ccccc1C(=O)OCCCCCCCC(C)C	–	inactive
O=[N+]([O-])C=Cc1ccccc1	5.27 µM (active)	–
O=[N+]([O-])c1ccc(Cl)cc1	–	inactive
Nc1ccc(-c2ccc(N)c(N)c2)cc1N	–	inactive

read-out: not listed separately; test: BSK_BE3C_SRB: Viability Assessment in the BioMAP Diversity Plus: BE3C Assay (AID 2283028); conditions: primary human bronchial epithelial cells;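 as to AC50: fitted both ways so AC50 may mark signal gain or loss versus DMSO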
Summary of the method: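 SRB total-protein staining (0.1%, after TCA fixation) of chemically dosed human bronchial epithelial primary cells at 24 h; DMSO serves as the negative control for bidirectional curve fitting.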

SMILES	outcome	AC50
CCCCCCCCCCCC#N	inactive	–
CC(C)CCCCCCCOC(=O)c1ccccc1C(=O)OCCCCCCCC(C)C	inactive	–
O=[N+]([O-])C=Cc1ccccc1	–	24.3 µM (active)
O=[N+]([O-])c1ccc(Cl)cc1	inactive	–
Nc1ccc(-c2ccc(N)c(N)c2)cc1N	inactive	–

read-out: Urokinase-type plasminogen activator receptor (uPAR), PLAUR (gene 5329); test: BSK_4H_uPAR: BioMAP Diversity Plus: 4H Assay for Urokinase-type plasminogen activator receptor (uPAR) Biomarker Activity (AID 2283030); conditions: primary human endothelial cells (HUVEC); actives raise or lower the signal
Summary of the method: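 Endpoint derived via bidirectional curve fitting against DMSO baseline; readout was ELISA detection of uPAR on umbilical vein endothelial cells at 24 h post-treatment, with SRB-stained parallel cultures assessing cytotoxicity.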

SMILES	AC50	outcome
CCCCCCCCCCCC#N	20.6 µM (active)	–
CC(C)CCCCCCCOC(=O)c1ccccc1C(=O)OCCCCCCCC(C)C	–	inactive
O=[N+]([O-])C=Cc1ccccc1	5.14 µM (active)	–
O=[N+]([O-])c1ccc(Cl)cc1	–	inactive
Nc1ccc(-c2ccc(N)c(N)c2)cc1N	–	inactive

read-out: Vascular endothelial growth factor receptor 2 (Homo sapiens) (UniProt P35968); test: BSK_4H_VEGFRII: BioMAP Diversity Plus: 4H Assay for Vascular endothelial growth factor receptor 2 (VEGFR2) Biomarker Activity (AID 2283031); conditions: primary human endothelial cells (HUVEC); actives raise or lower the signal;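 as to AC50: cell-surface VEGFR2 protein level quantified by ELISA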
Summary of the method: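 In this multiplexed HUVEC system, biomarker ELISA was performed after 24 h chemical exposure. Parallel SRB staining (TCA fixation, 560 nm) tracked cytotoxicity; DMSO served as baseline.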

SMILES	AC50	outcome
CCCCCCCCCCCC#N	20.6 µM (active)	–
CC(C)CCCCCCCOC(=O)c1ccccc1C(=O)OCCCCCCCC(C)C	–	inactive
O=[N+]([O-])C=Cc1ccccc1	–	inactive
O=[N+]([O-])c1ccc(Cl)cc1	–	inactive
Nc1ccc(-c2ccc(N)c(N)c2)cc1N	–	inactive

read-out: Human Leukocyte Antigen - DR isotype (HLADR), HLA-DRA (gene 3122); test: BSK_BE3C_HLADR: BioMAP Diversity Plus: BE3C Assay for Human Leukocyte Antigen - DR isotype (HLADR) Biomarker Activity (AID 2283032); conditions: primary human bronchial epithelial cells; actives raise or lower the signal
Summary of the method: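 ELISA read-out of HLA-DR on human lung bronchial epithelial primary cells, measured 24 h post-dosing. Both increases and decreases were scored relative to DMSO vehicle.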

SMILES	outcome	AC50
CCCCCCCCCCCC#N	inactive	–
CC(C)CCCCCCCOC(=O)c1ccccc1C(=O)OCCCCCCCC(C)C	inactive	–
O=[N+]([O-])C=Cc1ccccc1	–	1.56 µM (active)
O=[N+]([O-])c1ccc(Cl)cc1	inactive	–
Nc1ccc(-c2ccc(N)c(N)c2)cc1N	inactive	–
